Out of some 5,500 compounds screened, about 2,000 (36%) were called active. Roughly 18% stayed inconclusive and do not appear here. Cut-off read from the data, not from the text of the source: active = normalized growth mostly below about 0.91 (no sharp cut-off); inconclusive = no clear call, values can overlap the other calls; inactive = mostly above about 0.92. Some of the results follow.
Assay: chemical genetic growth profiling, strain panel (AID 1159580);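 note: tested at 20 µM; growth read once vehicle control cultures reached saturation at 30 °C; 1 = growth at the plate median or of vehicle wells; lower values mean less growth of the strain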
Conditions: growth OD

Measured: normalized growth

Nc1nc(=S)c2[nH]cnc2[nH]1
inactive: S. cerevisiae deletion strains, locus YJR075W, strain HOC1, active compounds read low 1.03 | S. cerevisiae deletion strains, locus YKL009W, strain mrt4, active compounds read low 1 | S. cerevisiae deletion strains, locus YKL068W, active compounds read low 1 | S. cerevisiae deletion strains, locus YKL085W, strain MDH1 (second series), active compounds read low 1.02 | S. cerevisiae deletion strains, locus YKL085W, strain MDH1, active compounds read low 1.02 | S. cerevisiae deletion strains, locus YKL160W, strain elf1, active compounds read low 0.943 | S. cerevisiae deletion strains, locus YKL190W, strain CNB1, active compounds read low 1 | S. cerevisiae deletion strains, locus YKR001C, strain vps1, active compounds read low 1.01 | S. cerevisiae deletion strains, locus YKR026C, strain gcn3, active compounds read low 0.976 | S. cerevisiae deletion strains, locus YKR091W, strain srl3, active compounds read low 0.975 | S. cerevisiae deletion strains, locus YLL001W, strain dnm1, active compounds read low 1 | S. cerevisiae deletion strains, locus YLL026W, active compounds read low 0.983 | S. cerevisiae deletion strains, locus YLL041C, strain sdh2, active compounds read low 0.984 | S. cerevisiae deletion strains, locus YLR027C, strain aat2, active compounds read low 0.992 | S. cerevisiae deletion strains, locus YLR039C, strain RIC1, active compounds read low 1.08 | S. cerevisiae deletion strains, locus YLR058C, strain SHM2, active compounds read low 1.01 | S. cerevisiae deletion strains, locus YLR102C, strain apc9, active compounds read low 0.999 | S. cerevisiae deletion strains, locus YLR113W, strain HOG1, active compounds read low 0.984 | S. cerevisiae deletion strains, locus YLR221C, strain rsa3, active compounds read low 1.03 | S. cerevisiae deletion strains, locus YLR258W, strain gsy2, active compounds read low 0.961 | S. cerevisiae deletion strains, locus YLR262C, strain YPT6 (second series), active compounds read low 1 | S. cerevisiae deletion strains, locus YLR262C, strain YPT6, active compounds read low 1.07 | S. cerevisiae deletion strains, locus YLR268W, strain sec22, active compounds read low 1.01 | S. cerevisiae deletion strains, locus YLR320W, strain mms22, active compounds read low 0.992 | S. cerevisiae deletion strains, locus YLR330W, strain CHS5, active compounds read low 1.01 | S. cerevisiae deletion strains, locus YLR342W, strain FKS1 (second series), active compounds read low 1 | S. cerevisiae deletion strains, locus YLR342W, strain FKS1, active compounds read low 0.957 | S. cerevisiae deletion strains, locus YLR357W, strain rsc2, active compounds read low 0.937 | S. cerevisiae deletion strains, locus YLR370C, strain arc18, active compounds read low 0.974 | S. cerevisiae deletion strains, locus YLR371W, strain rom2, active compounds read low 1 | S. cerevisiae deletion strains, locus YLR384C, strain iki3, active compounds read low 0.97 | S. cerevisiae deletion strains, locus YLR418C, strain cdc73, active compounds read low 1 | S. cerevisiae deletion strains, locus YML016C, strain PPZ1, active compounds read low 1.01 | S. cerevisiae deletion strains, locus YML032C, strain rad52, active compounds read low 0.996 | S. cerevisiae deletion strains, locus YML120C, strain ndi1, active compounds read low 0.983 | S. cerevisiae deletion strains, locus YML124C, strain tub3, active compounds read low 0.998 | S. cerevisiae deletion strains, locus YMR058W, strain fet3, active compounds read low 1 | S. cerevisiae deletion strains, locus YMR078C, strain ctf18, active compounds read low 0.997 | S. cerevisiae deletion strains, locus YMR125W, strain sto1, active compounds read low 0.952 | S. cerevisiae deletion strains, locus YMR129W, active compounds read low 0.971 | S. cerevisiae deletion strains, locus YMR205C, strain PFK2, active compounds read low 0.995 | S. cerevisiae deletion strains, locus YMR223W, strain ubp8, active compounds read low 0.985 | S. cerevisiae deletion strains, locus YMR231W, strain pep5, active compounds read low 0.987 | S. cerevisiae deletion strains, locus YMR263W, strain SAP30, active compounds read low 1 | S. cerevisiae deletion strains, locus YMR307W, strain GAS1, active compounds read low 1.02 | S. cerevisiae deletion strains, locus YNL067W, strain RPL9B, active compounds read low 1.02 | S. cerevisiae deletion strains, locus YNL071W, strain lat1, active compounds read low 0.981 | S. cerevisiae deletion strains, locus YNL128W, strain TEP1, active compounds read low 1.03 | S. cerevisiae deletion strains, locus YNL153C, strain GIM3, active compounds read low 0.992 | S. cerevisiae deletion strains, locus YNL183C, strain NPR1, active compounds read low 0.956 | S. cerevisiae deletion strains, locus YNL209W, strain ssb2, active compounds read low 0.98 | S. cerevisiae deletion strains, locus YNL233W, strain BNI4, active compounds read low 1.01 | S. cerevisiae deletion strains, locus YNL248C, strain rpa49, active compounds read low 0.92 | S. cerevisiae deletion strains, locus YNL250W, strain rad50, active compounds read low 0.992 | S. cerevisiae deletion strains, locus YNL271C, strain bni1, active compounds read low 1 | S. cerevisiae deletion strains, locus YNL298W, strain CLA4, active compounds read low 1.01 | S. cerevisiae deletion strains, locus YNL307C, strain MCK1, active compounds read low 1 | S. cerevisiae deletion strains, locus YNL322C, strain KRE1 (second series), active compounds read low 0.963 | S. cerevisiae deletion strains, locus YNL322C, strain KRE1, active compounds read low 1.02 | S. cerevisiae deletion strains, locus YNR049C, strain mso1, active compounds read low 0.979 | S. cerevisiae deletion strains, locus YNR052C, strain pop2, active compounds read low 0.999 | S. cerevisiae deletion strains, locus YOL006C, strain TOP1, active compounds read low 1.06 | S. cerevisiae deletion strains, locus YOL012C, strain htz1 1.07 | S. cerevisiae deletion strains, locus YOL147C, strain pex11, active compounds read low 0.995 | S. cerevisiae deletion strains, locus YOR001W, strain rrp6, active compounds read low 1.01 | S. cerevisiae deletion strains, locus YOR061W, strain CKA2, active compounds read low 1.01 | S. cerevisiae deletion strains, locus YOR069W, strain VPS5, active compounds read low 1.01 | S. cerevisiae deletion strains, locus YOR070C, strain gyp1, active compounds read low 0.973 | S. cerevisiae deletion strains, locus YOR080W, strain dia2, active compounds read low 0.996 | S. cerevisiae deletion strains, locus YOR083W, strain WHI5, active compounds read low 0.914 | S. cerevisiae deletion strains, locus YOR106W, strain vam3, active compounds read low 0.96 | S. cerevisiae deletion strains, locus YOR136W, strain idh2, active compounds read low 0.999 | S. cerevisiae deletion strains, locus YOR144C, strain elg1, active compounds read low 0.999 | S. cerevisiae deletion strains, locus YOR184W, strain ser1, active compounds read low 1.01 | S. cerevisiae deletion strains, locus YOR231W, strain MKK1, active compounds read low 1.02 | S. cerevisiae deletion strains, locus YOR265W, strain rbl2, active compounds read low 0.991 | S. cerevisiae deletion strains, locus YOR270C, strain vph1, active compounds read low 1.03 | S. cerevisiae deletion strains, locus YOR290C, strain snf2, active compounds read low 0.942 | S. cerevisiae deletion strains, locus YOR316C, strain cot1, active compounds read low 0.997 | S. cerevisiae deletion strains, locus YPL051W, strain arl3, active compounds read low 0.964 | S. cerevisiae deletion strains, locus YPL055C, strain LGE1, active compounds read low 1.02 | S. cerevisiae deletion strains, locus YPL078C, strain atp4, active compounds read low 0.95 | S. cerevisiae deletion strains, locus YPL106C, strain sse1, active compounds read low 0.977 | S. cerevisiae deletion strains, locus YPL240C, strain hsp82, active compounds read low 1.02 | S. cerevisiae deletion strains, locus YPL241C, strain CIN2, active compounds read low 1.01 | S. cerevisiae deletion strains, locus YPL256C, strain CLN2, active compounds read low 0.964 | S. cerevisiae deletion strains, locus YPR119W, strain clb2, active compounds read low 1.01 | S. cerevisiae deletion strains, locus YPR141C, strain kar3, active compounds read low 0.997 | S. cerevisiae deletion strains, locus YPR163C, strain tif3, active compounds read low 1 | S. cerevisiae deletion strains, locus YPR167C, strain met16, active compounds read low 1 | S. cerevisiae deletion strains, strain wtn01, active compounds read low 0.98 | S. cerevisiae strains, strain wild type, active compounds read low 1.01
